High-throughput results: PubChem BioAssay, National Center for Advancing Translational Sciences (NCATS)
Shown are actives, neighbours in structure and some others; about 21% of the full set was active somewhere.
HCV inhibitor – blocks hepatitis C virus; Huh7.5.1 HCVcc-Cre infection, luciferase reporter, 44 h; AID 651820; 340,000 compounds, 3.4% hits; Potency, µM (top dose mostly 41.8 µM), for the others: at the top dose activity change, negative = inhibition, actives largely listed as inhibitors; further: potency means the concentration at half of the fitted maximal effect; on the % scale 0 is the no-effect control and ±100 the full control effect
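HCVcc-Cre virus at an moi near 0.5 was added right after compound to cells cultured 4 h from seeding (1,000 cells/well). Luciferase activity was determined 44 h later, 15 min after substrate addition at RT.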
Pf growth 48h – P. falciparum growth inhibition at 48 hours (one generation); P. falciparum luciferase growth in erythrocytes, 48 h; Potency, µM (doses to about 28.7 µM), for the others: at the highest dose activity change, negative = inhibition, most hits filed as inhibitors; 310,000 compounds, 5.9% hits; further: potency means the concentration at half of the fitted maximal effect; on the % scale 0 is the no-effect control and ±100 the full control effect
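In quantitative HTS format, infected erythrocytes bearing luciferase-reporter parasites were treated for a single generation at 37 C. Luminescence after adding detection reagent served as the growth measure.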
AMA1 RON2 block – inhibitors of Plasmodium falciparum AMA1-RON2 interaction | AlphaScreen AMA1-biotinylated RON2 peptide binding | Potency, µM (highest dose often 58.2 µM), for inactives: at the highest dose activity change, negative = inhibition, actives largely listed as inhibitors | 360,000 compounds, 0.2% hits;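 further: potency means the concentration at half of the fitted maximal effect; 0% = vehicle wells and -100% = peptide control; nearly all actives have a fitted effect of over 45% in size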
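AMA1 (3D7) with his tag at 25 nM final met compounds first, then biotinylated RON2 peptide at 25 nM; detection used donor plus acceptor beads, 10 µg/mL apiece, read by AlphaScreen after 30 min at room temperature.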
CHX counter – affects cycloheximide protein synthesis inhibition readout, counter-screen; AID 2314; 300,000 compounds, 12% hits; cell reporter, cycloheximide protein synthesis inhibition counterscreen; max response, %; in the data active means max response mostly above about 13%, no sharp cut-off; inactive means mostly below about 14%; further: read at 38.3 µM for the half of the compounds with a filed dose; 0% is about no effect
Shiga inhibitor – blocks Shiga toxin action in Vero cells; 290,000 compounds, 9.2% hits; AID 2315; inhibition, % at 38.7 µM; Vero cells, Shiga toxin protein synthesis inhibition reporter; in the data active means inhibition mostly above about 28%, no sharp cut-off; inactive means mostly below about 43%; further: 0% is about no effect
Pf growth 96h – P. falciparum growth inhibition at 96 hour, primary screen for plastid delayed-death inhibitors; P. falciparum luciferase reporter growth, 96 h; Potency, µM (highest dose often 28.7 µM), for inactives: at the highest dose activity change, negative = inhibition, most hits filed as inhibitors; 320,000 compounds, 6.9% hits; AID 504834; further: potency means the concentration at half of the fitted maximal effect; on the % scale 0 is the no-effect control and ±100 the full control effect
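Plates of compound plus infected erythrocytes (2% hematocrit, 0.05% parasitemia final) incubate 96 hours, 37 C, 5% CO2. Detection reagent added; reduced luminescence from the parasites' luciferase reporter flags inhibition.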
Starred values were filed as active, the others as inactive; i = inactive; ? = inconclusive; / = not tested or not shown; [ ] = another dose, or the depositor's remark. Unless noted, the call rests on the fitted dose curve; in most records, active means well fitted curve in the direction sought with a large enough effect; inconclusive means small, poorly fitted or top-dose-only effect, or another doubt; inactive means no such curve, though single readings can be large; an effect the other way counts as inactive or inconclusive.

SMILES	HCV inhibitor	Pf growth 48h	AMA1 RON2 block	CHX counter	Shiga inhibitor	Pf growth 96h
CC(=O)N(c1cccc(Cl)c1)c1nc(C)cc(C)c1C#N	10%	9%	-3%	-1	24	11%
CCOc1ccc2c(c1)C(C)=CC(C)(C)N2S(=O)(=O)c1ccc(F)cc1	?	-16%	13%	-1	/	?
CCCCOC(=O)Nc1ccc(N(C)C)cc1	-3%	348%	?	80*	116*	25%
CCCCN(C(=O)CC1CCCC1)c1c(N)n(Cc2ccccc2)c(=O)[nH]c1=O	/	/	0%	/	/	/
c1cn(CCCNc2ncnc3sc4c(c23)CCC4)cn1	1%	?	-1%	7	-4	6%
CCCn1c(C)cc(C(=O)Cn2nnc3ccccc3c2=O)c1C	24%	423%	-5%	35*	82*	i
CCCCn1c(=O)[nH]c(=O)c2c1nc(CN1C(=O)c3ccccc3S1(=O)=O)n2CCC	-8%	?	-6%	-8	-14	?
CC(C)NCC(O)(c1ccc(Cl)cc1)c1ccc(Cl)cc1	-29%	12µM*	8%	-3	2	1.5µM*
N#Cc1ccc(S(=O)(=O)N2CCC(C(=O)Nc3cccc(C(=O)NC4CC4)c3)CC2)cc1	?	?	5%	/	/	-53%
Cc1cc2oc(=O)cc(CN3CCCCC3)c2cc1C(C)C	?	7.4µM*	-20%	1	-2	6%
Cc1ccccc1N1CCN(C2CCCN(C(=O)CCn3cnnn3)C2)CC1 (centres undefined)	/	9%	0%	4	-9	33%
Cc1ccc(SCCC(=O)Nc2nccs2)cc1	6%	4%	?	9	61	12%
CCN(CC)C1=C(Cl)C(=O)C(Cl)C12OCCO2 (centres undefined)	1%	15µM*	-9%	7	-5	-6%
CC1(C2CC2)NC(=O)N(CC(=O)Nc2ccc(Cl)c([N+](=O)[O-])c2)C1=O (centres undefined)	12%	-1%	-30%	/	/	-32%
O=[N+]([O-])c1ccccc1-c1ccc(C(=S)N2CCCC2)o1	?	i	0%	44*	97*	-187%
CC(=O)Oc1ccccc1-c1nc(C)nc(N(C)C(C)=O)n1	?	53%	0%	12*	38*	/
COC(=O)c1[nH]c2cc(C)ccc2c1NC(=O)CN1CCN(c2ccccc2OC)CC1	10µM*	?	-5%	-3	-12	?
Fc1cccc2sc(Nc3nc4ccccc4s3)nc12	-21%	209%	46%	56*	69*	33%
c1ccc(-c2csc3ncnc(NCC4COc5ccccc5O4)c23)cc1 (centres undefined)	0.56µM*	?	-8%	-1	3	?
CCCSC1=C(C#N)C(c2cccs2)C(C(=O)Nc2ccccc2)=C(C)N1 (centres undefined)	11µM*	8.3µM*	15%	5	12	10%
COc1ccccc1CNC(=O)C[C@H]1CC[C@@H]2[C@H](COC[C@H](O)CN2Cc2ccc3c(c2)OCO3)O1	/	/	-3%	/	/	/
CCOC(=O)c1c(-c2ccccc2)csc1NC(=S)NC	-2%	10%	75%	-1	-16	16%
C=C(C)Cn1c2ccc(NC(=O)NCc3ccc(F)cc3)cc2c(=O)n1C	/	/	1%	/	/	/
CCCNC(=O)Nc1ccc2c(c1)nc(C)n2C	-8%	56%	-6%	17	33	168%
N#Cc1ccccc1NC(=O)COc1ccc2c(c1)OCO2	14%	121%	-13%	47*	93*	8.3µM*
NS(=O)(=O)c1ccc(CNC(=O)/C=C/c2ccco2)cc1	32%	3%	-10%	2	17	12%
COC(=O)[C@]12CCCCC=C1N(Cc1ccc(Cl)cc1Cl)C(=O)[C@H](CC(=O)N1CCSCC1)C2	/	/	-20%	/	/	/
CCCCc1ccc(NC(=O)CSc2nc(=O)n(CCN3CCOCC3)c3c2CCC3)cc1	?	-59%	-11%	/	/	?
COc1ccc(Br)cc1/C=N/N1CCN(Cc2ccccc2Cl)CC1	?	0%	8.9µM*	-2	/	17%
O=C(Nc1ccc(OCC(=O)N2CCOCC2)cc1)Nc1cccc(Cl)c1	11%	-11%	-1%	14*	39*	-23%
